In PubChem BioAssay AID504339 (National Center for Advancing Translational Sciences (NCATS), 2011):
Out of some 390,000 compounds screened, about 17,000 (4.4%) were called active. Roughly 8% stayed inconclusive and do not appear here. The sample holds actives, similar compounds and a random draw of the others, so the mix is not that of the screen. Calls come from the whole dose curve; as a rule, active = well fitted inhibition curve with a large enough effect; inconclusive = small, poorly fitted or top-dose-only effect; inactive = no such curve, though single readings can be large or run the other way.

Target: Lysine-specific demethylase 4A (Homo sapiens) (UniProt O75164)
Assay: qHTS Assay for Inhibitors of JMJD2A-Tudor Domain; note: nearly all actives have a fitted effect of over 50% in size
Settings: AlphaScreen JMJD2A-Tudor / H3K4me3 peptide binding; series mostly up to 114 µM; activity change, negative = inhibition: at the top concentration
% is set by controls: 0 for no effect and ±100 for the full control effect; potency is the fitted concentration of half-maximal effect.

Sequence of Lysine-specific demethylase 4A (Homo sapiens) (O75164 whole entry, looked up, the tested form may be a part): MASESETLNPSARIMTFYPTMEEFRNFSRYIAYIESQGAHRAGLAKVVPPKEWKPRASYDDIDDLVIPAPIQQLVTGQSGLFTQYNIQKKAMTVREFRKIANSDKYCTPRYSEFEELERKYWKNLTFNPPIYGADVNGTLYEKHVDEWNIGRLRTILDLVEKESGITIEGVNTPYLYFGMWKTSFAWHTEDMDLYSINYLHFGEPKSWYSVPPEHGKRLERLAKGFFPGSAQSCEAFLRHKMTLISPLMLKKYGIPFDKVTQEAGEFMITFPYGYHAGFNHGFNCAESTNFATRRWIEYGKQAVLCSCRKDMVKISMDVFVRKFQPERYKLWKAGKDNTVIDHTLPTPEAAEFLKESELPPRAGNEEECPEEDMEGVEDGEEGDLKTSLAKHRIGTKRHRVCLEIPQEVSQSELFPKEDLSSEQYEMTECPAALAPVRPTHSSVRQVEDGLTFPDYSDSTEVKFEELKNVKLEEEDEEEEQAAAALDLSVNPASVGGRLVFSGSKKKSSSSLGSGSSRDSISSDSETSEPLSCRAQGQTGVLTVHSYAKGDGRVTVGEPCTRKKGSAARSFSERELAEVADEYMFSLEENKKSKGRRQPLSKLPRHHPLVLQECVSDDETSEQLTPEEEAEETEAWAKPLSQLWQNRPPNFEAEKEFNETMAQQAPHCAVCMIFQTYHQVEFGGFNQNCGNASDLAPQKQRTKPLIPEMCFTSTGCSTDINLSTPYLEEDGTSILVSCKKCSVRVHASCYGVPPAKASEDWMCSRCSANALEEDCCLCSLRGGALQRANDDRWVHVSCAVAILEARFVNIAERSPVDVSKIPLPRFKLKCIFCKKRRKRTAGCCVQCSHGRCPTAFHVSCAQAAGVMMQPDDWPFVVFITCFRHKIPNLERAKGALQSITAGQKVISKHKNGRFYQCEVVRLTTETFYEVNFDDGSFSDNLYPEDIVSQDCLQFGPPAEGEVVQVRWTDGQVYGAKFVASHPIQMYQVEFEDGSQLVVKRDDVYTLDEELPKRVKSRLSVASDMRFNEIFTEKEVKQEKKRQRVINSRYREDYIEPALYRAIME

Activity change, negative = inhibition, inactive:
O=C(CSc1nc2nccnc2c(=O)n1CCc1c[nH]c2ccccc12)Nc1ccccc1F -7.57%
CCc1cc2c(cc3c(=O)n(CC(=O)N4CCN(c5cc(Cl)ccc5C)CC4)nc(CC)n32)s1 -21.8%
CC/S(CC1CC1(Cl)Cl)=N\S(=O)(=O)c1ccc(C)cc1 (stereo not given) -13.1%
CC(=O)c1ccc(NC(=O)Cn2c(=O)oc3ccccc32)cc1 -6.82%
Cc1cccc(NC(=O)COc2ccc(Br)cc2C)n1 -4.13%
COc1ccccc1Cc1nc2ccccc2nc1SCC(=O)N1CCCc2ccccc21 -10.7%
COc1ccccc1-c1cc(C(F)(F)F)nc(S(=O)(=O)CCCC(=O)Nc2ccc(F)cc2F)n1 -6.48%
Cc1cccc(-n2ccnc2SCC(=O)Nc2cc(C(F)(F)F)ccc2Cl)c1 -32.9%
COc1ccc(-c2cc(C(=O)NC(C(=O)O)C(C)C)c(C)o2)cc1OC (stereo not given) -11.8%
CCOC(=O)CN1C(C(=O)c2ccccc2)=C(OC(=O)C(C)(C)C)c2ccccc2S1(=O)=O -18.2%
CCc1ccc(NC(=O)N2CCN(C(=O)c3nsc4ccccc34)CC2)cc1 -27.9%
Cc1ccccc1NC(=S)N(CCCN1CCOCC1)Cc1cccs1 -11.6%
O=C(Nc1ncccc1O)c1ccc(C(=O)c2ccccc2)cc1 -15.8%
CCCNC(=O)C1CCC(Cn2c(=O)c3sccc3n(Cc3ccccc3F)c2=O)CC1 (stereo not given) -1.33%
O=C(CN1CCN(c2ccccn2)CC1)Nc1ccc(Br)cc1 -34.8%
COc1cccc(CNC(=O)CSc2c3c(nc4cc(Cl)ccc24)CCCC3)c1 0.331%
Cc1ccc(F)cc1S(=O)(=O)N1CCC(c2nc3ccccc3s2)CC1 8.18%
COC(=O)c1ccccc1SC1CC(=O)N(c2cccc(C)c2)C1=O (stereo not given) -8.39%
O=c1cc(-c2ccccc2)n2c(SCc3ccccc3)nnc2[nH]1 -11.4%
CCCS(=O)(=O)c1ncc(Cl)c(C(=O)Nc2scc(-c3ccccc3)c2C(=O)OCC)n1 -35.8%
Cc1ccc(CNC(=O)CCc2c(C)nn(-c3ccc(N4CCCC4)nn3)c2C)cc1 -14.3%
COc1cccc(Cn2c(CNS(=O)(=O)c3ccc(Cl)s3)nc3cccnc32)c1 -25.2%
Cc1ccc(S(=O)(=O)n2nc(C)c(S(=O)(=O)N3CCCCCC3)c2C)cc1 -26.2%
COC(=O)c1cccc(N(CC(=O)NCC2CCCO2)C(=O)CCC(=O)Nc2cc(C)on2)c1 (stereo not given) 0.702%
COc1ccc(N2CCN(C(=O)C3CCN(C(=O)c4ccccc4Cl)CC3)CC2)cc1 -15.7%
Nc1ncc(S(=O)(=O)Nc2ccc(OC(F)(F)F)cc2)cn1 2.58%
Cc1oc(-c2ccccc2)nc1Cn1c(SCc2cccc(C(F)(F)F)c2)nc2cccnc21 -35%
CC(=O)Nc1nc(N(C)C)nc(N(C)C)n1 -0.687%
CC(=O)Nc1cccc(NC(=O)CSc2nccn2Cc2ccc3c(c2)OCO3)c1 -21%
O=C(CCS(=O)(=O)c1ccccc1)N(Cc1cccnc1)c1nc2c(F)cccc2s1 -11%
CN(CC#CCC(c1ccccc1)c1ccccc1)C(C)(C)C -24.1%
Cc1ccc(-n2c3nc(=O)[nH]c(=O)c-3cc3c(Cl)cccc32)cc1 -12.4%
Cc1ccc(N2CC(C(=O)Nc3ccc(N(C)C)cc3)CC2=O)cc1Cl (stereo not given) -14.2%
CCOc1ccc2nc(N3CCCC(C(=O)Nc4cc(C)ccc4C)C3)sc2c1 (stereo not given) -27.6%
COc1ccc(C)cc1N(CC(=O)N1CCC(C)CC1)S(=O)(=O)c1ccc(C)cc1 -29.4%
CCNC(=O)Cn1nc(C)n2c(cc3c(OC)cccc32)c1=O -14.2%
CCOC(=O)N1CCN(CC(=O)Nc2ccc(F)cc2)CC1 -2.13%
CCOC(=O)CSc1ncc(-c2cccc(Cl)c2)cn1 77.5%
CCc1nn(CCCC(=O)NCc2ccccc2OC)c(=O)c2cc3occc3n12 4.03%
O=C(C1CCCN(S(=O)(=O)c2ccc([N+](=O)[O-])cc2)C1)N1CCCCC1 (stereo not given) -6.21%
CCOC(=O)C1CCN(Cc2nnc(-c3cccc(Br)c3)o2)CC1 1.67%
Cc1ccc(C(=O)Nc2ccc(OCc3cc(=O)n4c(C)csc4n3)cc2)cc1 -22.5%
CCOc1cccc(CNC(=O)c2ccc(N3CCCC3)c(NC(=O)Nc3ccccc3CC)c2)c1 -9.27%
COc1ccccc1/C=C/c1nc(C#N)c(NC(C)c2ccccc2)o1 (stereo not given) -14.2%
COc1cc2nc(NCC(C)c3ccccc3)n3nc(-c4ccccc4)nc3c2cc1OC (stereo not given) -26.5%
Clc1ccccc1CSc1nncn2c1cc1occc12 -27.5%
Nc1cc(N)nc(SCc2ccc(Cl)cc2)n1 -23.1%
COc1ccc(-n2c(C)nc3c(cnn3-c3ccc(F)cc3)c2=O)cc1 -6%
COc1cc(NC(=O)CSc2nc3nc(C)c(Cc4ccc(C)cc4)c(C)n3n2)cc(OC)c1OC -27.7%
O=C(O)c1c(CNCc2cccc(F)c2)c2ccccc2n1Cc1ccccc1 -20.5%
O=C(Nc1nnc(C2CC(=O)N(c3ccc(Cl)cc3)C2)s1)c1ccco1 (stereo not given) -10.6%
Cc1cccc(CSc2nc3ccncc3n2CC(=O)N(C)C2CCCCC2)c1 -8.05%
CCOc1ccc(CNC(=O)C2CCCN(S(=O)(=O)N(CC)c3ccc(OCC)cc3)C2)cc1 (stereo not given) -11%
Cc1sc2nc(CSCC(=O)NC3CCCCC3)[nH]c(=O)c2c1C -13.1%
CCOC(=O)c1sc2nc(CSCC(=O)OCc3ccc(C(=O)OC)o3)[nH]c(=O)c2c1C -18.7%
Cn1c(=O)sc2cc(NS(=O)(=O)c3ccc(C(C)(C)C)cc3)ccc21 -10.9%
CCOC(=O)c1ccc(NC(=O)c2c(NCc3cccc(OC)c3)sc3c2CCC3)cc1 -12.2%
CCOC(=O)C1CCCN(S(=O)(=O)c2cc(-c3cc(C)no3)ccc2OC)C1 (stereo not given) -10.9%
Cc1ccccc1C(=O)Nc1ccccc1NC(=O)c1ccccc1C -16.9%
CSCc1ccc(C(=O)Nc2cc(C)cc(C)c2)cc1 -8.45%
Cc1cc2c(cc1S(=O)(=O)CCC(=O)Nc1ccc(OC(F)(F)F)cc1)OCC(=O)N2 -12.2%
CCCCc1nn2c(=O)cc(COC(=O)c3ccc(NC(=O)c4ccccc4C)cc3)nc2s1 -21.9%
Cc1cccn2c(=O)c(C(=O)NC(C)c3ccccc3)cnc12 (stereo not given) -5%
CCN(C(=O)CSc1nnc(C)n2c1cc1occc12)c1ccccc1 -21.2%
COCCn1c(CCC(=O)Nc2cc(C)ccc2C)nc2cccnc21 -15.1%
CC(=O)c1ccc(N2CCN(C3C(=O)c4ccccc4N3C(C)=O)CC2)cc1 (stereo not given) -15.3%
CN(Cc1ccccc1)C(=O)c1cn(C)c2ccc(S(=O)(=O)N(C)C3CCCCC3)cc2c1=O 1.67%
COc1cc(CN(C(=O)c2ccccc2Br)c2ccccn2)cc(OC)c1OC -2.98%
CCCC(=O)N1CCN(c2nc3c(OC)ccc(C)c3s2)CC1 -6.17%
CCN(C(=O)COC(=O)c1ccccc1O)c1cccc2ccccc12 5.48%
COc1ccc(N2CCN(C(=O)c3cccs3)CC2)cc1 -25.6%
CCN(CC)c1nn2c(=O)c(C(=O)NCCc3ccccc3)cnc2s1 -12%
CCN(CC)C(=O)CSc1nc2ccsc2c(=O)n1Cc1ccccc1Cl -10%
CCOC(=O)c1ccc(NC(=O)c2ncn(-c3ccccc3)n2)cc1 -1.37%
CN1CCN(CCC(=O)N/N=C/C=C2\N(C)c3ccccc3C2(C)C)CC1 -34.9%
CNc1nc(Nc2ccc(C)c(Cl)c2)nc(N)c1[N+](=O)[O-] -13.8% [at 57.1 µM]
CC(=O)N1CCN(CC(=O)Nc2ccc(SC(F)F)cc2)CC1 -9.59%
CC(=O)c1nn(-c2ccc(OC(F)(F)F)cc2)nc1Nc1ccccc1 -3.77%
O=C(Nc1nnc(Cc2ccc(Cl)cc2)s1)c1ccncc1 -12.5%
COc1ccc(-c2nn(CC(=O)NC3CCCC3)c3c2cnc2ccc(F)cc23)cc1 -9.67%

Potency, active:
CN(C)CCOCCOc1ccc(Cl)c2ccccc12 3.16 µM
COC1C(CO)OC(n2cnc3c(=S)nc(N)[nH]c32)C1O (stereo not given) 17.8 µM
CCCc1cc(=S)n2c([nH]c3ccccc32)c1C#N 25.1 µM
COc1ccc(CC(=O)N/N=C(\C)c2ccccn2)cc1 89.1 µM
COc1ccc(C2Nc3ccc(NC(=O)COC(C)=O)cc3C(=O)N2Cc2ccccc2)cc1COc1ccc(NC(C)=O)cc1 (stereo not given) 79.4 µM
Cc1ccc(-n2c(C)cc(C(=O)CN3C(=O)C(=O)N(C4CCCC4)C3=O)c2C)cc1 31.6 µM
CC1C(C)N(C(=O)CCl)c2ccccc2N1C(=O)CCl (stereo not given) 28.2 µM
Cc1c(CC(=O)N2CCN(C(=O)C3COc4ccccc4O3)CC2)c(=O)oc2c(O)c(O)ccc12 (stereo not given) 2.82 µM
CN1C(=O)/C(=C/c2ccco2)SC1=Nc1cccc(C(=O)O)c1 79.4 µM
C=CCN(CC=C)CCOc1ccccc1[N+](=O)[O-] 1 µM
O=c1cc2nc(-c3ccccc3)nc(SCCOc3ccc(Cl)cc3)n2[nH]1 56.2 µM
O=S(=O)(Nc1ccc(O)c2ccccc12)c1ccc(OC(F)(F)F)cc1 50.1 µM
CCCCC1(C(=O)OCC)NC(c2ccc(O)cc2)C2C(=O)N(c3ccccc3)C(=O)C21 (stereo not given) 28.2 µM
O=C(NNc1ccccn1)c1ccc(Cl)nc1 4.47 µM
COc1ccc(C2=NC(c3ccncc3)=Nc3ccc(Br)cc3N2)cc1 44.7 µM
CCOc1cc(C2C(C(=O)OC)=C(C)NC3=C2C(=O)c2ccccc23)ccc1O (stereo not given) 50.1 µM
CC(C)CC(=O)N1CCN(Cc2cccc(Cl)c2)CC1 44.7 µM
CCN(CC)c1ccc(/C=N/Nc2nc(C)cc(C)n2)c(O)c1 50.1 µM
O=C1CC(Sc2ncn[nH]2)C(=O)N1c1ccccc1 (stereo not given) 39.8 µM
CC1=C(C)CC2C(=O)N(c3cccc4ccccc34)C(=O)C2C1 (stereo not given) 56.2 µM
